This assay has as its system VDR:RXRa (NR concentration 270 nM, RXRa partner concentration 90 nM). Description: PBM binding z-score (relative to random genomic background probes); higher = stronger binding; sequences stand for … in GC…GCGATTGACAGCGTAGAATGAAGG
The method, then: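 Protein-binding microarray (Agilent 4x180K custom design, double-stranded 60-nt probes: 5' GC cap, 34-nt variable region, 24-nt constant primer region; full probe sequence given). Purified or IVT nuclear receptor:RXRα heterodimers (3:1 NR:RXRα, mostly 270:90 nM) or homodimers were incubated for 1 h in PBS with 2% milk and no ligand, then detected with Alexa488 antibodies. Fluorescence from o1-orientation probes (~5 replicates averaged) was converted to z-scores against 500 random hg19 background probes. Variable regions are seed direct-repeat (DR0–DR5) sites, all their single-nucleotide variants and half-site ablations.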
Take GCTATTAGTTGAAAGGTCAACCGAATGATTCTCG: the PBM binding z-score was 4.71.

Turning to ATCGAAAGTTCGAGGTGAGTATAGAGAAAGGGAA, the PBM binding z-score was determined as 1.16.

Regarding CCTAGTTGGTCAAGGTCAAACACGCTATAGGTAC, the PBM binding z-score came out at 4.47.

CGTACTAGGTCATCCAGGACAGTGAATACATTGA registered a PBM binding z-score of 4.32.

For the sequence GCTAGTTGGTCAGTAAAAGGTCAAACACCGGTCG, the PBM binding z-score was 4.29.

With CCTCGGAGGACAGAAGCTCAGAGCTGTCCGCTTT, the PBM binding z-score is -0.941.

For the sequence CGTCCAAGGTCAATGCTAGGTCAGCGAAAGCATT, the PBM binding z-score was determined as 4.93.

Turning to GCAGACAGGTGAAACGCAGGTAACTCCGGGTGGC, the PBM binding z-score is -0.595.

In the case of CTACCAAGGTGAAGAAGGTCGTTGATTACTATTC, the PBM binding z-score was 4.25.

Sequence TCTTGTAGAACAATAGAGGTTAAGAAAGTGCGCT came in with a PBM binding z-score of 1.65.

ATCTCTAGGGAACAAGTTCAGTGAAAGAGAGGAC gave a PBM binding z-score of 1.48.

In turn, ATACCAAGGTGATCGTGAGGACGTTGATACTAAC gave a PBM binding z-score of 0.664.

TGAATGAGGTTATAAGACCAGGGAACGTTGCAAA displayed a PBM binding z-score of 0.916.

Sequence GCTATTAGTTTAAAGGGCAACCGAATGATTCTCG came in with a PBM binding z-score of 0.65.

On to TCGAGTAGGTTAGGGCCATTCAGAATGGCGTCGA, for which the PBM binding z-score is -0.353.

The sequence GCTTGTAGATCAAGGTCAAGAAAGACTAAGCTAA returned a PBM binding z-score of 2.67.

Sequence ATATGTAGGCTAAGGGTCATTCAGGTTGGTTCGC showed a PBM binding z-score of 5.13.

As to CTTTACGGGTCACTCCAGGTTATAGCATCGGAGT, the PBM binding z-score amounted to 4.46.

In turn, ACTCGGAGGACAAAGTTCAGAGCTACGCCAGTGA gave a PBM binding z-score of 1.95.

The sequence CCCACTGGGGCAGAAAGGTTACCATACCATCCGG gave a PBM binding z-score of 0.905.

Take ATATGTAGGTTAGCTGGGGACATTCAGACTAGGC: the PBM binding z-score was determined as 2.39.

CGTCCATGGTCAAAGGTCAGTGAAGAGATGACGG displayed a PBM binding z-score of 3.39.

Take TTGCCTAGGTCATTCAGGGGCCAGTATAGAAAGC: the PBM binding z-score came out at 3.15.

The sequence CCGACTGGGGCAAAGGTTAACATACTCAGTACGA yielded a PBM binding z-score of 2.2.

As for CCGAGTAGGTTATGGGCCATTCAGGCAACGGTGA, the PBM binding z-score was -0.116.

For ATCTGTAGGTTAGCTGGGGTCATTCAGACTAGGC, the PBM binding z-score was determined as 6.14.

Sequence CCTAGCAGGCCAGGGACACTCAAGCATTTCGCTT yielded a PBM binding z-score of -0.417.

In turn, ATCTCTAGGTAAAAGTTGAGTGAATCCCGAGGAT came in with a PBM binding z-score of -0.00666.

Sequence TCTCGGAGGATACGAAAGGTCAGAGCTCGACATC gave a PBM binding z-score of 2.6.

In the case of CGAACTAGGTCAAGAGGTCAAAGTCCGCTTCCCG, the PBM binding z-score was 6.13.

Sequence AGAATGAGGTTATGATCAGGGAAACAGAATACAT showed a PBM binding z-score of 1.11.

Turning to CTCGAAAGGTCGGTTGAGATGAGTATACGGATAA, the PBM binding z-score worked out at 0.961.

With ATCGAAAGGTCGTGAGGTGAGTATACAGAAAGGC, the PBM binding z-score came to 3.69.

Consider GCTTACGGGTCAAAGGTTCTAGCATGAATAGAAT, for which the PBM binding z-score was determined as 4.42.

Sequence CGATCTAGGTCATCCAGGACAGTGAATACATTGA showed a PBM binding z-score of 4.67.

In turn, TAATATAGGTAAATGCTAGGTGAAAGTCCGATCT gave a PBM binding z-score of 0.36.

TCTCGGAGGACAAGAAGGTCAGAGCTTTCCAGAG gave a PBM binding z-score of 1.8.

The sequence AGAATGAGGTTATACGTAGATCAGGGCAGAAAGT had a PBM binding z-score of 1.67.

CCGACTAGGGCAAGGTTACCATAACGCACAGCCA returned a PBM binding z-score of 0.178.

Sequence CCTCGGAGGACAGAAGGTTAGAGCTGTCCGCTTT yielded a PBM binding z-score of -0.275.

For the origin of these results see the supplement of paper PMC6555819.
